Screen size: about 11,000 compounds; about 310 (2.8%) were called active. Rule as the data show it: active = activity change below about -85%; inactive = the rest. For the sample, actives were picked, then their nearest neighbours and some compounds at random.
The molecules below were run on intestinal alkaline phosphatase [Mus musculus] (assay: mouse intestinal phosphatase enzyme activation – biochemical, luminescence, single concentration, confirmation (AID 434970)). Conditions: purified mouse IAP, CDP-Star luminescence, 30 min, at 10 µM; activation factor: measured here: IAP activation factor, stronger effect = higher value; activity change, negative = activation: stronger effect = lower value.

| SMILES | activation factor | activity change, negative = activation |
| --- | --- | --- |
| OC[C@@H]1[C@@H](c2ccc(Cl)cc2)C(c2ccc(F)cc2)=NN1c1ccccc1 | 1.79 | -79% (inactive) |
| C#CCOCCOCCOCCNc1nc(N2CCN(C(=O)CCCCCCCCCCNC(=O)[C@@H](CCSC)n3cc(CCO)nn3)CC2)nc(N2CCN(C(=O)CCCCCCCCCCNC(=O)[C@H]([C@@H](C)CC)n3cc(CCCCCN)nn3)CC2)n1 | 7.35 | -635% (active) |
| CC(NC(=O)c1ccco1)c1ccc2c(c1)OCCO2 (configuration not stated) | 0.968 | 3.25% (inactive) |
| CCc1cc(Cn2nc(-c3ccccc3)cc2C(=O)NCc2cccs2)on1 | 1.89 | -88.9% (inactive) |
| COc1ccc(CNC(=O)C[C@H]2C[C@H](C(=O)N3CCOCC3)[C@@]3(CCC4CCCC4)c4[nH]c5cc(CCC(=O)N(C)C)ccc5c4CCN3C2=O)cc1OC | 1.07 | -6.85% (inactive) |
| COc1ccc(CCNC(=O)c2ccc(Cl)cc2)cc1 | 1.08 | -8.2% (inactive) |
| CC[C@]12c3[nH]c4cc(-c5ccco5)ccc4c3CCN1C(=O)[C@@H](CC(=O)NCc1ccco1)C[C@@H]2C(=O)N1CCN(C(=O)C2CC2)CC1 | 1.23 | -22.7% (inactive) |
| COc1ccc(CN2C3CCCC2CC(NC(=O)Nc2ccccc2)C3)cc1 (configuration not stated) | 4.65 | -365% (active) |
| CCOc1cc(/C=N\NC(=O)c2ccc(NC(=O)CC)cc2)ccc1OC(=O)c1ccccc1 | 1.02 | -1.9% (inactive) |
| Cc1cc(C)nc(SCC(=O)c2ccc([N+](=O)[O-])cc2)n1 | 0.867 | 13.3% (inactive) |
| COc1ccc2cc(C[C@@H]3CC[C@@H](CO)O3)ccc2c1 | 1.04 | -4.15% (inactive) |
| COc1ccc(Cl)cc1NC(=S)NCCSc1ccc(C)cc1 | 1.43 | -42.5% (inactive) |
| Cn1ncc(C#N)c1/N=C/N1CCOCC1 | 1.05 | -4.75% (inactive) |
| CCN(CC)S(=O)(=O)c1ccc(NC(=O)Nc2cccc(C(F)(F)F)c2)cc1 | 2.03 | -103% (active) |
| O=C(NCC1CC1(Cl)Cl)Nc1ccc(Cl)c(Cl)c1 (configuration not stated) | 2.53 | -153% (active) |
| CC(C)c1ccc(NC(=S)NCc2ccc3c(c2)OCO3)cc1 | 1.36 | -36.3% (inactive) |
| CCC(NC(=S)NCc1ccc(F)cc1)c1ccc(C(C)C)cc1 (configuration not stated) | 1.39 | -38.5% (inactive) |
| O=C(Nc1cccc(Cl)c1)NC1(C(=O)NCc2cccs2)CCCCC1 | 1.62 | -61.7% (inactive) |
| CCC(C(=O)NCCC(C)C)n1ccc2cc(S(=O)(=O)N3CCCCC3)ccc21 (configuration not stated) | 2.59 | -159% (active) |
| FC(F)(F)c1ccc(NC(=S)NCc2ccccc2)cc1 | 1.41 | -41% (inactive) |
| C#CCOCCOCCOCCNc1nc(N2CCN(C(=O)CCCCCCCCCCNC(=O)[C@H]([C@@H](C)CC)n3cc(CCCCCN)nn3)CC2)nc(N2CCN(C(=O)CCCCCCCCCCNC(=O)[C@H](CCCCN)n3cc(CCCC(=O)O)nn3)CC2)n1 | 3.22 | -222% (active) |
| Cc1cc(NC(=O)CN2C(=O)C3CC=CCC3C2=O)no1 (configuration not stated) | 0.929 | 7.05% (inactive) |
| O=S(=O)(N[C@H](CO)c1ccccc1)c1ccc(Br)cc1F | 1.03 | -2.75% (inactive) |
| Cc1cc(C)c2c(n1)nn1c(NCCOCCO)cc(C)nc21 | 0.968 | 3.25% (inactive) |
| COc1ccc(OC)c(NC(=O)Cn2c(=O)n(CC(=O)NCc3ccco3)c(=O)c3ccccc32)c1 | 0.997 | 0.3% (inactive) |
| COCCn1c(SCC(=O)Nc2nc3ccccc3s2)nnc1-c1ccoc1C | 0.944 | 5.6% (inactive) |

| SMILES | activation factor | activity change, negative = activation |
| --- | --- | --- |
| O=C(Nc1cccc(Cl)c1)Nc1nnc(-c2ccccc2)o1 | 1.02 | -2.05% (inactive) |
| COC(=O)c1ccc(Nc2cc(C)nc3ncnn23)cc1 | 1.03 | -3.5% (inactive) |
| COc1cccc(Cn2cnc3c(NS(=O)(=O)c4ccc(Cl)cc4Cl)c(C)c(C)cc32)c1 | 0.985 | 1.45% (inactive) |
| COc1cc(CN(C2CC2)S(=O)(=O)c2ccccc2Br)cc(OC)c1 | 1.07 | -7.4% (inactive) |
| O=C(Nc1ccc(Br)cc1)Nc1ccccc1Cl | 1.39 | -39.4% (inactive) |
| C=CCNC(=O)c1nc2ccccc2s1 | 0.92 | 8% (inactive) |
| Cc1ccc(C)c(N(C(=O)CCC(=O)Nc2cc(C)on2)C(C(=O)NC2CCCC2)c2ccco2)c1 (configuration not stated) | 0.998 | 0.2% (inactive) |
| Cc1ccc(C)c(CN2CCC(n3nccc3NC(=O)CCCc3ccccc3)CC2)c1 | 2.31 | -131% (active) |
| OCCCN1c2ccccc2Nc2nnc(-c3ccccc3)cc21 | 3.08 | -208% (active) |
| Cc1cc(C)c2c(n1)sc1c(=O)[nH]c(SCc3ccccc3)nc12 | 0.801 | 19.9% (inactive) |
| COc1ccc(OC)c(NC2=NC3(CCCCC3)N=C(N)N2)c1 | 1.17 | -16.5% (inactive) |
| COC(=O)c1cccc(NC(=O)Nc2ccc(Cl)cc2)c1 | 1.48 | -47.6% (inactive) |
| COc1ccc(CNC(=O)C(C)n2ccc3cc(S(=O)(=O)N4CCCCCC4)ccc32)cc1 (configuration not stated) | 1.91 | -90.9% (inactive) |
| FC(F)Oc1ccc(NC(=S)NC2CCSc3ccccc32)cc1 (configuration not stated) | 2.75 | -175% (active) |
| C#CCOCCOCCOCCNc1nc(N2CCN(C(=O)CCCCCCCCCCNC(=O)Cn3cc(C[C@@H](C)O)nn3)CC2)nc(N2CCN(C(=O)CCCCCCCCCCNC(=O)[C@@H](CCSC)n3cc(CCO)nn3)CC2)n1 | 1.97 | -96.8% (active) |
| Cc1ccc(SCc2nc3ccccc3n2CC(=O)Nc2ccc(Cl)cc2)cc1 | 1.85 | -85.5% (active) |
| NCCCCCc1nnc(SCC(=O)c2ccc(Cl)cc2)o1 | 1.08 | -7.9% (inactive) |
| C#CCOCCOCCOCCNc1nc(N2CCOCC2)nc(N2CCN(C(=O)CCCCCCCCCCNC(=O)[C@H]([C@@H](C)CC)n3cc(CCCCN=C(N)N)nn3)CC2)n1 | 2.37 | -137% (active) |
| Cc1ccc(S(=O)(=O)N2CCC(C(=O)N[C@@H](C)C(=O)NC3CCCCC3)CC2)cc1 | 1.09 | -8.65% (inactive) |
| O=C(OCC1OC2C(Oc3nc(=O)ccn32)C1O)c1ccccc1 (configuration not stated) | 1.02 | -1.5% (inactive) |
| O=C(c1cccs1)N1CCCC(c2ccccc2)C1 (configuration not stated) | 0.929 | 7.1% (inactive) |
| Cc1ccc2c(Cl)c(C(=O)Nc3cc(C)on3)sc2c1 | 0.873 | 12.6% (inactive) |
| COc1ccc(NC(=O)NC23CC4(C)CC(C)(CC(C)(C4)C2)C3)cc1OC | 1.65 | -64.8% (inactive) |
| COc1cc(C(=O)NC2CC3CCCC(C2)N3CC(=O)Nc2ccccc2)cc(OC)c1OC (configuration not stated) | 1.07 | -6.8% (inactive) |
| Cc1ccc(-c2nnc(SCC(=O)NNC(=O)COc3cccc4ccccc34)n2C)cc1 | 1.03 | -3.2% (inactive) |
| CN(C)CCCNC(=O)C[C@H]1C[C@H](C(=O)N2CCCCC2)[C@@]2(CCc3ccccc3)c3[nH]c4cc(CCC(=O)N(C)C)ccc4c3CCN2C1=O | 1.1 | -10.1% (inactive) |

| SMILES | activation factor | activity change, negative = activation |
| --- | --- | --- |
| CNC[C@H]1Oc2ccc(NC(=O)Nc3ccc(OC)cc3)cc2C(=O)N([C@@H](C)CO)C[C@H]1C | 2.23 | -123% (active) |
| COc1ccc(C2(CNC(=O)Cc3ccc(OC)c(OC)c3)CCOCC2)cc1 | 0.999 | 0.05% (inactive) |
| COc1cc2oc(=O)cc(-c3ccc(-c4ccc(C)cc4)cc3)c2c(OC)c1OC | 0.934 | 6.55% (inactive) |
| CCN(Cc1cc2ccccc2[nH]c1=O)S(=O)(=O)c1ccccc1 | 1.02 | -1.85% (inactive) |
| CC[C@]12c3[nH]c4cc(-c5ccco5)ccc4c3CCN1C(=O)[C@@H](CC(=O)NCC13CC4CC(CC(C4)C1)C3)C[C@@H]2C(=O)N1CCN(C(=O)C2CC2)CC1 | 0.989 | 1.05% (inactive) |
| CC(C)N1CC2=C(OC(N)=C(C#N)C2c2cccnc2)/C(=C/c2cccnc2)C1 (configuration not stated) | 0.917 | 8.3% (inactive) |
| O=C(NC1CCCC1)C(c1ccc(F)cc1)N(Cc1ccc(F)cc1)C(=O)c1ccn[nH]1 (configuration not stated) | 2.05 | -105% (active) |
| Cc1ccc(S(=O)(=O)N(C)C)cc1NC(=S)NC(C)CCCC(C)C (configuration not stated) | 1.26 | -26.2% (inactive) |
| COC(=O)c1c(N)n(CCCN2CCOCC2)c2nc3ccccc3nc12 | 0.983 | 1.65% (inactive) |
| O=C(Nc1ccccc1Cl)C1CCN(Cc2cnn(-c3ccccc3)c2-n2cccc2)CC1 | 1.02 | -1.6% (inactive) |
| Cc1ccccc1-n1nc(C(=O)O)c(C)c(C#N)c1=O | 0.98 | 2.05% (inactive) |
| COc1ccc(C(=O)NNC(=S)NC(=O)c2cc(-c3ccccc3)nc3ccccc23)cc1 | 0.848 | 15.2% (inactive) |
| CC(C)(C)c1n[nH]c(=S)n(N)c1=O | 1.04 | -4.25% (inactive) |
| C[C@H](CO)N1C[C@H](C)[C@H](CN(C)S(=O)(=O)c2ccccc2)Oc2ccc(NC(=O)NC3CCCCC3)cc2CC1=O | 1.71 | -71.4% (inactive) |
| Cc1ccc(NC(=O)NC2CCCCCCC2)cc1C | 2.56 | -156% (active) |
| C#CCOCCOCCOCCNc1nc(N2CCN(C(=O)CCCCCCCCCCNC(=O)[C@H]([C@@H](C)CC)n3cc(CCCCN=C(N)N)nn3)CC2)nc(N2CCN(C(=O)CCCCCCCCCCNC(=O)[C@H](CCCCN)n3cc(C[C@@H](C)CC)nn3)CC2)n1 | 8.58 | -758% (active) |
| NS(=O)(=O)c1ccc(N2N=C(c3ccccc3)CC2c2ccccc2)cc1 (configuration not stated) | 1.6 | -59.6% (inactive) |
| CCCc1n[nH]c2c1/C(=N\O)CCC2 | 1.05 | -5.35% (inactive) |
| CC(=O)c1ccc(NC(=O)Cn2nc(C)cc2C)cc1 | 0.948 | 5.2% (inactive) |
| C[C@H](CO)N1C[C@H](C)[C@@H](CN(C)S(=O)(=O)c2ccccc2)Oc2ccc(NC(=O)Nc3ccc4c(c3)OCO4)cc2C1=O | 1.95 | -94.6% (inactive) |
| O=C(Cn1cnc2c(NCc3ccccc3)ncnc21)NCc1ccccc1 | 0.932 | 6.8% (inactive) |
| OC[C@@H]1[C@@H](c2ccccc2)C(c2cccc(Cl)c2)=NN1c1ccccc1 | 2.28 | -128% (active) |
| COc1ccc(NC(=S)Nc2cccc(S(=O)(=O)N3CCCCC3)c2)cc1 | 1.01 | -1.4% (inactive) |
| CC(Sc1nnc(-c2ccco2)o1)C(=O)Nc1ccc(OC(F)F)cc1 (configuration not stated) | 0.893 | 10.7% (inactive) |

Source: PubChem BioAssay AID434970 (Sanford-Burnham Center for Chemical Genomics, 2010)
